The compounds below were run on PAK6. Details: concentration: 1 μM, replicates: in singlicate; n = 1.
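Also: KINOMEscan kinase panel screen.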

SMILES | %Inh [%]
COc1cc2nccc(Nc3ccc(NC(=O)c4ccc(C)cc4)c(O)c3)c2cc1OC.Cl [GW440132] | 0
COC(=O)c1c(-c2ccccc2)c2cc(OC)ccc2c(=O)n1Cc1ccccc1 | 3
O=C(O)COc1ncnc2cc(-c3ccc4[nH]ncc4c3)sc12 | 0
COc1ccc(C2=C(Nc3cccc(C(=O)O)c3)C(=O)NC2=O)cc1 [SB-390765] | 0
CCn1c(-c2ccccn2)nc2cnccc21 [SB-736398] | 0
Cn1ccc2ncnc(Oc3ccc(Nc4nc5ccccc5[nH]4)cc3)c21 | 9
O=C(Nc1n[nH]c2cc(-c3cccc(F)c3F)ccc12)C1CC1 [SB-733894] | 0
Clc1cc(Cl)cc(Nc2ccnc(Nc3cc(Cl)cc(Cl)c3)n2)c1 [GSK175726] | 9
Cc1cccc(-c2nc(Nc3ccncc3)c3ccccc3n2)n1 [GW855857] | 3
CCCc1ccc(S(=O)(=O)NC2CCN(c3ccnc(Nc4ccc(F)cc4)n3)C2)cc1 (stereo not shown) [GSK1379715] | 0
COc1ccc(CNC(=O)NC2CCN(c3ccnc(Nc4cc(OC)c(OC)c(OC)c4)n3)C2)cc1 (stereo not shown) [GSK1379748] | 0
Cc1c(O)cccc1Nc1ccnc2ccc(C(F)(F)F)cc12.Cl [GW466413] | 0
Cc1c(Cn2ccn3c(=O)cc(N4CCOCC4)nc23)cccc1C(F)(F)F [GSK2289044] | 4
COC(=O)c1c(-c2ccccc2)c2cc(C(=O)O)ccc2c(=O)n1Cc1ccccc1 | 16
Cl.c1ccc(-c2n[nH]cc2-c2ccnc(-c3ccc(CN4CCOCC4)cc3)c2)nc1 [GW776245] | 14
Cc1cc(NCC(c2ccccc2)c2ccccc2)nc(NCc2ccc(C(F)(F)F)cc2)n1 [GW497681] | 0
COc1cccc(-c2cc(-c3c[nH]nc3-c3ccccn3)ccn2)c1 [GW680338] | 3
O=C(Nc1ccccc1)Nc1cccc(Oc2ccc3nccn3n2)c1 | 0
Nc1ncnc2[nH]c(-c3ccccc3)nc12 [AH5015] | 0

— article PMC5540273 (PLoS ONE, 2017)
